Measured values: PubChem BioAssay AID371 (SRMLSC, 2006)
The whole screen tested about 3,300 compounds, of which about 280 (8.5%) were called active.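 How the source made its calls: active means mean growth inhibition over the two runs of 50% or more; inactive means mean growth inhibition under 50%.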 The full list was thinned out, with actives kept by preference.

Assay: A549 NSCLC cell proliferation inhibitors – ATP luminescence, human non-small cell lung line, primary screen (AID 371);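 further: compound exposure lasted 72 h before the ATP read; 0% = untreated cell signal and 100% = no luminescence left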
Details: at 10 µM, stronger effect = higher value

| Compound | growth inhibition |
| --- | --- |
| COc1ccccc1C(=O)Nc1cc(Cl)ccc1O | -0.89% (inactive) |
| COc1ccc(/C(O)=C2/C(=O)C(=O)N(CCCN(C)C)C2c2ccco2)cc1Cl (centres undefined) | 3.4% (inactive) |
| Fc1ccc2[nH]c3c(N4CCN(Cc5ccc6c(c5)OCO6)CC4)ncnc3c2c1 | 83.3% (active) |
| CCOc1ccc(/C(O)=C2/C(=O)C(=O)N(c3nc(C)c(C)s3)C2c2ccco2)cc1 (centres undefined) | 18.5% (inactive) |
| Clc1ccc(COc2ccccn2)c(Cl)c1 | 1.66% (inactive) |
| Cn1c(CSc2ncn[nH]2)nc2ccccc21 | -2.84% (inactive) |
| COc1ccc(/C(O)=C2\C(=O)C(=O)N(c3cc(C)on3)C2c2ccccc2OC)cc1C (centres undefined) | 7.8% (inactive) |
| COC(=O)c1cccc(Nc2cc(C)nc(-c3ccccc3O)n2)c1 | 17.6% (inactive) |
| O=C(C1=C(O)C(=O)N(CCCN2CCOCC2)C1c1ccccn1)c1cccs1 (centres undefined) | 1.45% (inactive) |
| CC(C)NCC(O)COc1ccc(CC(N)=O)cc1 (centres undefined) | -2.65% (inactive) |
| O=c1c(O)c(-c2ccc(O)cc2O)oc2cc(O)cc(O)c12 | 4.21% (inactive) |
| CCOc1ccc(S(=O)(=O)NC(C)(C)C)cc1-c1nc2c(C(C)(C)C)nn(C)c2c(=O)[nH]1 | 62.9% (active) |
| CCC1SC(N)=NC1=O (centres undefined) | 2.26% (inactive) |
| C[C@@H]1C[C@H](Nc2ccccc2)c2ccccc2N1C(=O)c1cccnc1 | 53.7% (active) |
| N#Cc1nc(-c2cccs2)oc1NCc1ccccc1Cl | 16.3% (inactive) |
| CN1CC2(C)CN(C(c3ccccc3)c3ccccc3)CC(C)(C1)C2O (centres undefined) | 6.36% (inactive) |
| N#Cc1nc(COc2ccc(Br)cc2)oc1N1CCCC1 | 31.8% (inactive) |
| CC(=O)Nc1ccc(Oc2ccc3nc(C)[nH]c3c2)cc1 | 10.6% (inactive) |
| CCCCC1CC1C(=O)Nc1ccc(OC)c(OC)c1 (centres undefined) | 11% (inactive) |
| CN1CCN(C(=O)CSc2nc(-c3cccs3)ccc2C#N)CC1 | 3.23% (inactive) |
| O=C(Oc1oc(-c2ccco2)nc1C=Nc1ccccc1)c1ccoc1 | 34.4% (inactive) |
| CCCCOc1ccc(-c2nnc(N)s2)cc1 | 21.4% (inactive) |
| CNCCC(Oc1ccc(C(F)(F)F)cc1)c1ccccc1 (centres undefined) | 91.3% (active) |
| CCOc1ccc(S(=O)(=O)N(C)C)cc1-c1nc2c(C(C)(C)C)nn(C)c2c(=O)[nH]1 | -2.28% (inactive) |
| COc1ccc(Nc2nc(Nc3ccc(OC)cc3)nc(-n3[nH]c(=O)c(C)c3C)n2)cc1 | 39.1% (inactive) |
| Cc1nc(-c2coc3cc(OCC(=O)O)ccc3c2=O)cs1 | 13.4% (inactive) |

| Compound | growth inhibition |
| --- | --- |
| O=C(O)C(O)c1ccco1 (centres undefined) | 3.07% (inactive) |
| CC(=O)O[C@]1(C(C)=O)CC[C@H]2[C@@H]3C=C(Cl)C4=CC(=O)CC[C@]4(C)[C@H]3CC[C@@]21C | 52.6% (active) |
| N#CC1=C(SCC(=O)c2ccc(Cl)cc2)NC2=C(C(=O)CCC2)C1c1ccco1 (centres undefined) | 80% (active) |
| COc1cc(C2Nc3cccc4cccc(c34)N2)cc(OC)c1OC(C)=O | 68.5% (active) |
| CCn1cc(C(=O)NCc2ccco2)c(=O)c2cc(F)c(N3CCN(C(=O)c4ccco4)CC3)cc21 | 59.3% (active) |
| Cc1[nH]c2ccc(F)cc2c(=O)c1SC(F)(F)C(F)C(F)(F)F (centres undefined) | 35.6% (inactive) |
| CC1(C)Cc2c(c(-c3ccco3)[nH]c(=O)c2C#N)CS1 | 0.57% (inactive) |
| CCOC(=O)c1ccc(CC2S/C(=C(\C#N)C(C)=O)NC2=O)cc1 (centres undefined) | 26.4% (inactive) |
| Cn1c(=O)n(Cc2ccccc2)c(=O)c2c1nc(NCC1CCCO1)n2Cc1ccccc1 (centres undefined) | 45.3% (inactive) |
| O=C1C(=O)N(CCN2CCOCC2)C(c2ccccn2)/C1=C(/O)c1ccccc1 (centres undefined) | 4.51% (inactive) |
| CSC1=C(C#N)C(C)CC(=O)N1 (centres undefined) | -1.22% (inactive) |
| CCOc1ccc(C2=Nn3c(nnc3-c3ccccc3OC)SC2)cc1 | 66% (active) |
| COc1ccc(CCNc2oc(COc3ccccc3)nc2C#N)cc1 | 31.8% (inactive) |
| C=CCOc1nc(-c2ccncc2)nc2ccccc12 | 18.5% (inactive) |
| COCCNc1ncnc2c1cnn2-c1ccc(Cl)cc1 | 26.1% (inactive) |
| Cc1ccccc1NC(=O)NCCc1nc2ccccc2[nH]1 | -5.83% (inactive) |
| COCc1n[nH]c(=S)n1-c1cccc2ccccc12 | 4.29% (inactive) |
| Cc1cccc(C)c1NC(=O)C1CCCCN1C (centres undefined) | -1.85% (inactive) |
| CCCCc1ccc(NC(=O)CSC2=C(C#N)C(c3ccco3)C3=C(CCCC3=O)N2)cc1 (centres undefined) | 57.6% (active) |
| CC(C)Cc1nc(N2CCN(C(=O)c3ccco3)CC2)c(C#N)c2c1CCC2 | 57.2% (active) |
| COc1ccc2c(c1OC)C(=O)O[C@@H]2[C@H]1c2c(cc3c(c2OC)OCO3)CCN1C | 28.5% (inactive) |
| O=C1C2ON(c3ccccc3)C(c3cccnc3)C2C(=O)N1c1ccc(Cl)c(Cl)c1 (centres undefined) | 3.11% (inactive) |
| C/C(=N\O)c1ccc2[nH]ccc2c1 | 9.01% (inactive) |
| Cc1ccc(S(=O)(=O)N2CCN(c3nc(C)c4c(c3C#N)CC(C)(C)OC4)CC2)cc1 | 30.2% (inactive) |
| C/C=C(/C(=C/C)c1ccc(O)cc1)c1ccc(O)cc1 | 50.9% (active) |
| O=C(O)CCCCCN1C(=O)CCC1=O | -0.47% (inactive) |

| Compound | growth inhibition |
| --- | --- |
| Cn1c(NCc2ccco2)nc2c1c(=O)n(Cc1ccc(Cl)c(Cl)c1)c(=O)n2C | 70% (active) |
| CCOC(=O)CSc1nc(N)c2c3c(sc2n1)CCCC3 | -5.16% (inactive) |
| CCCCSc1nnc2n(CCc3ccccc3)c(=O)c3c4c(sc3n12)COC(C)(C)C4 | 13.8% (inactive) |
| CC1(C)Cc2c(c(N3CCOCC3)nc3sc4c(NCc5ccco5)nnnc4c23)CS1 | 32.9% (inactive) |
| CCCCC(=O)C1CCN(Cc2ccccc2)CC1 | -7.27% (inactive) |
| C=CCNc1nc(NCc2ccccc2)c(C#N)c2c1CN(C)CC2 | 70.9% (active) |
| CCN1CCc2c(C#N)c(NCc3ccccc3)nc(NCCO)c2C1 | 3.07% (inactive) |
| CC(C)(C)NCC(=O)c1c[nH]c2ccccc12 | -2.93% (inactive) |
| COCCNc1nc2c(c(=O)n(Cc3ccc(OC)cc3)c(=O)n2C)n1C | 12.2% (inactive) |
| Cc1c(NC(=O)c2ccc(=O)oc2)c(=O)n(-c2ccccc2)n1C | -1.44% (inactive) |
| N#Cc1nc(-c2cccs2)oc1NCc1ccccc1 | 37.1% (inactive) |
| COc1cccc(Cn2c(NCc3ccccn3)nc3c2c(=O)n(C)c(=O)n3C)c1 | 23.9% (inactive) |
| Cc1ccc2[nH]c3c(N4CCCCCC4)ncnc3c2c1 | 72.1% (active) |
| CCOC(=O)c1c(C(F)(F)C(F)(F)C(F)(F)C(F)(F)F)n[nH]c1C | 91.1% (active) |
| O=C1C2ON(c3ccccc3)C(c3ccncc3)C2C(=O)N1c1ccc(Br)cc1 (centres undefined) | -9.58% (inactive) |
| O=C1OC(Nc2ccc(Br)cc2F)c2ccccc21 (centres undefined) | 3.02% (inactive) |
| CN=c1sc2ccccc2n1CC(O)COCc1ccco1 (centres undefined) | -6.68% (inactive) |
| O=C(Cc1ccccc1)Nc1cccc(-c2nnc(-c3ccco3)o2)c1 | 24% (inactive) |
| CC(=O)Nc1n[nH]c(S(=O)(=O)Cc2ccc(Cl)cc2Cl)n1 | -13.6% (inactive) |
| N#Cc1c(N2CCOCC2)nc(N2CCCCC2)c2c1CCN(C1CCCCC1)C2 | 23.2% (inactive) |
| O=C(Nc1ccc2c(c1)OCO2)c1cc2n(n1)C(C(F)(F)F)CC(c1ccccc1)N2 (centres undefined) | 10.4% (inactive) |
| Cc1ccc2[nH]c3c(N4CCN(Cc5ccccc5)CC4)ncnc3c2c1 | 80.6% (active) |
| O=C(O)c1cc(O)c2c(c1)C(=O)c1cccc(O)c1C2=O | 59.2% (active) |
| CCOC(=O)c1c(C)n(C)c2ccc(OC)c(NC(=O)CN3CCCCC3)c12 | 6.99% (inactive) |
| Cc1ccc(-n2c(N)c(C(N)=O)sc2=S)cc1 | 6.9% (inactive) |
| CC(C)(C)C1CCC2(CC1)C(C#N)=C(SCC(=O)Nc1ccccc1)NC(=O)C2C#N (centres undefined) | 70.2% (active) |

| Compound | growth inhibition |
| --- | --- |
| CCOC(=O)/C(C#N)=C1/SC(CCO)C(=O)N1c1ccccc1 (centres undefined) | -8.59% (inactive) |
| Cc1ccc(-n2ncc3c(NCc4cccnc4)ncnc32)c(C)c1 | 30.4% (inactive) |
| N=c1ncn(CC(O)CN2CCOCC2)c2nc(N3CCOCC3)[nH]c12 (centres undefined) | -5.31% (inactive) |
| COC(=O)c1cc(S(=O)(=O)N2CCOCC2)c(N2CCOCC2)cc1N1CCOCC1 | 8.19% (inactive) |
| CC(C)C(=O)N1CCN(c2nc(-c3ccccc3)c3c(c2C#N)CC(C)(C)OC3)CC1 | 34.1% (inactive) |
| COc1ccc(CNc2oc(COc3ccccc3Cl)nc2C#N)cc1 | 34.1% (inactive) |
| CCOC(=O)C(OC(=O)c1sc(=S)n(C)c1C)C(C)=O (centres undefined) | -4.85% (inactive) |
| CN(C)CCCN1c2ccccc2CCc2ccccc21 | 16.1% (inactive) |
| COc1ccc(/C(O)=C2\C(=O)C(=O)N(c3cc(C)on3)C2c2ccccc2OC)cc1 (centres undefined) | -10.7% (inactive) |
| CC(NC(=O)Nc1nnc(C(F)(F)F)s1)(C(F)(F)F)C(F)(F)F | 11.8% (inactive) |
| CCNC(=O)COn1c(SCC(=O)NCC)nc2ccccc2c1=O | -0.37% (inactive) |
| CN=C(c1ccco1)n1c(=S)nc(-c2ccco2)n(C)c1=S | 5.55% (inactive) |
| CC(=O)/C(C#N)=C1\NC(=O)C(Cc2ccccc2)S1 (centres undefined) | 56% (active) |
| COCCOCCOCCC(=O)NC1CC2CCC1(C)C2(C)C (centres undefined) | 0.85% (inactive) |
| Cc1cc(N2C(=O)C(=O)/C(=C(/O)c3ccc(F)cc3)C2c2ccc(F)cc2)no1 (centres undefined) | 9.16% (inactive) |
| CCNc1nc(Oc2ccccc2)nc(OC(C)C(=O)OCC)n1 (centres undefined) | -2.75% (inactive) |
| O=C(NCCc1ccccc1)/C(=N\O)c1ccccc1 | 10.9% (inactive) |
| Cc1cc(/C(O)=C2\C(=O)C(=O)N(CCN(C)C)C2c2ccncc2)ccc1OCc1ccccc1 (centres undefined) | 2.4% (inactive) |
| Cc1ccc(NC(=O)CSC2=C(C#N)C(c3ccco3)C3=C(CCCC3=O)N2)cc1 (centres undefined) | 31.5% (inactive) |
| Cc1nn(CC(=O)N2CCOCC2)c(=O)c2ccccc12 | 2.14% (inactive) |
| CCCOc1cc(CN2CCCCC2)cc(C(C)=O)c1 | 5.4% (inactive) |
| CC(C)(C)c1nnc2sc(SCC(=O)c3ccccc3)nn2c1=O | -7.24% (inactive) |
| Cc1cccc(OCc2nc(C)cc(=O)[nH]2)c1 | 1.95% (inactive) |
| CC1(C)Cc2c(c(-c3ccccc3)nc(N3CCCC3)c2C(N)=O)CO1 | 7.2% (inactive) |
| CCOc1cccc(-c2nnc3sc(COc4ccccc4)nn23)c1 | 3.57% (inactive) |
| COC(=O)C(NC(C)=O)(Nc1ccc(Br)cc1)C(=O)OC | 36.9% (inactive) |
